Drawing on PubChem BioAssay, this text covers growth inhibition, inhibition and outcome for 20 compounds.

Assay [1] can be described thus: antimalarial activity against Dd2 strain (AID 2302;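 active = growth inhibition above 50% at the single 2 µM test dose, taken to imply half-maximal potency below 2 µM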;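 note: 0% = DMSO untreated growth and 100% = chloroquine plus artemisinin killed control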). The settings on record: P. falciparum Dd2 in RBCs, LDH growth readout, 72 h; at 2 µM; active compounds read high.
Assay [2] in a line: human hepatoma cell viability loss – ATP luminescence, cytotoxicity control for P. falciparum antimalarial project, primary screen (AID 2303;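 active = inhibition above 50%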;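 note: 0% = DMSO wells and 100% = digitonin-killed cells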). The conditions noted are these: HepG2 viability, 24-48 h, at 10 µM, active compounds read high.
The target of assay [3] is L-lactate dehydrogenase (Plasmodium falciparum (isolate CDC / Honduras)) (UniProt Q27743). The experiment in a line: PfLDH activity inhibition – cell lysate, 3D7 strain, counter-screen for P. falciparum growth inhibition project (AID 2304).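 Note: 0% = vehicle and 100% = reference inhibitor.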 The settings on record: P. falciparum 3D7 crude extract, LDH APAD/NBT absorbance; at 2 µM; active compounds read high. On the technique in general: The purpose of a counterscreen is to sort out artefacts and off-target activity.
Chain of L-lactate dehydrogenase (Plasmodium falciparum (isolate CDC / Honduras)) (Q27743 whole entry, looked up): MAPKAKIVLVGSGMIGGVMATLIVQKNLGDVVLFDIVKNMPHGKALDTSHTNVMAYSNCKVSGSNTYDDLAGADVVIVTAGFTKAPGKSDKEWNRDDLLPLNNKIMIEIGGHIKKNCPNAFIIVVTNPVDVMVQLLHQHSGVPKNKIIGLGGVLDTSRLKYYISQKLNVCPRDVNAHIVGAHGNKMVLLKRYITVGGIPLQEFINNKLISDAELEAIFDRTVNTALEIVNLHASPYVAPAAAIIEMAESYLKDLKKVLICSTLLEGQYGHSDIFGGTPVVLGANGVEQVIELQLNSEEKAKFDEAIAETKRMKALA

Assay [4] can be described thus: inhibition of 3D7 malaria parasite growth – strain 3D7 (AID 2306).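 Note: 0% = DMSO wells and 100% = chloroquine plus artemisinin control wells.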 The conditions noted are these: P. falciparum 3D7 erythrocytic growth, LDH absorbance, 72 h; at 2 µM; active compounds read high.
In assay [5] the target is Calcium-dependent protein kinase 1 (Plasmodium falciparum (isolate 3D7)) (UniProt P62344). The experiment in a line: PfCDPK1 kinase inhibitors, biochemical, TCAMS library (AID 1159585; cut-off not given, nearly all actives have IC50 up to about 0.98 µM;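 note: inhibitors leave more ATP so luminescence rises with inhibition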). The settings on record: recombinant PfCDPK1, Kinase-Glo ATP depletion luminescence. (In general: Kinase-Glo reads ATP consumption through a luciferase reaction.)
Chain of Calcium-dependent protein kinase 1 (Plasmodium falciparum (isolate 3D7)) (P62344 whole entry, looked up): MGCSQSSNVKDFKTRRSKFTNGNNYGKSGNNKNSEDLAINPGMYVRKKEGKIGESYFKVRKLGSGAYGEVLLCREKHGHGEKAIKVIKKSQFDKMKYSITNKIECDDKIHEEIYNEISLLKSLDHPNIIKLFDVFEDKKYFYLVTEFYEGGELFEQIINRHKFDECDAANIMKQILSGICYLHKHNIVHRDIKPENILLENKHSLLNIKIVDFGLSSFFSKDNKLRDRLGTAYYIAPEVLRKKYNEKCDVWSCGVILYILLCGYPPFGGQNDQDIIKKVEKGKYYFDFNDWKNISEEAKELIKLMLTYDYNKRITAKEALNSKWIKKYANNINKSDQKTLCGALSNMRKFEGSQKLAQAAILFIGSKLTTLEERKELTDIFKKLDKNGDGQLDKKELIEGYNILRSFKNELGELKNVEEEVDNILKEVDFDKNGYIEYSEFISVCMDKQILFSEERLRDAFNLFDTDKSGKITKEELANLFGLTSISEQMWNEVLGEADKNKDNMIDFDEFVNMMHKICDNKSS
Assay [6] concerns the target Plasmodium falciparum protein kinase 6 (PK6, PF3D7_1337100) (UniProt Q8IDW1). The experiment in a line: PfPK6 kinase inhibitors, biochemical, TCAMS library (AID 1159586). The settings on record: recombinant PfPK6, Kinase-Glo ATP depletion luminescence.
For assay [7], the target named is Protein kinase 7 (PK7), Plasmodium falciparum 3D7 (PF3D7_0213400) (UniProt Q7YTF7). The experiment in a line: inhibition of Plasmodium PK7 catalytic activity – biochemical, TCAMS antimalarial set, Kinase-Glo luminescence (AID 1159587). The settings on record: recombinant PfPK7, Kinase-Glo ATP depletion luminescence.
Chain of Protein kinase 7 (PK7), Plasmodium falciparum 3D7 (PF3D7_0213400) (Q7YTF7 1-343): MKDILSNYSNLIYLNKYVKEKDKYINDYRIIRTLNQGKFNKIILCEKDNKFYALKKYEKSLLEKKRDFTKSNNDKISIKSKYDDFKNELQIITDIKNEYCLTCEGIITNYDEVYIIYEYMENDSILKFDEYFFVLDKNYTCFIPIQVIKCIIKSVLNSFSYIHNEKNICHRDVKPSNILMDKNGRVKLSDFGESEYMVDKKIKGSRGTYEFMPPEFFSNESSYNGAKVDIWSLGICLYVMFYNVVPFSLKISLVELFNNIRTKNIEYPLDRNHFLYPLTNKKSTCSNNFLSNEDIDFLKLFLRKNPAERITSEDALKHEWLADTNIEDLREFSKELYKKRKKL
The target of assay [8] is Calcium-dependent protein kinase 4 (Plasmodium falciparum (isolate 3D7)) (UniProt Q8IBS5). The experiment in a line: PfCDPK4 kinase inhibitors, biochemical, TCAMS library (AID 1159588; cut-off not given, nearly all actives have IC50 up to about 0.91 µM). The conditions noted are these: recombinant PfCDPK4, Kinase-Glo ATP depletion luminescence.
Chain of Calcium-dependent protein kinase 4 (Plasmodium falciparum (isolate 3D7)) (Q8IBS5 whole entry, looked up): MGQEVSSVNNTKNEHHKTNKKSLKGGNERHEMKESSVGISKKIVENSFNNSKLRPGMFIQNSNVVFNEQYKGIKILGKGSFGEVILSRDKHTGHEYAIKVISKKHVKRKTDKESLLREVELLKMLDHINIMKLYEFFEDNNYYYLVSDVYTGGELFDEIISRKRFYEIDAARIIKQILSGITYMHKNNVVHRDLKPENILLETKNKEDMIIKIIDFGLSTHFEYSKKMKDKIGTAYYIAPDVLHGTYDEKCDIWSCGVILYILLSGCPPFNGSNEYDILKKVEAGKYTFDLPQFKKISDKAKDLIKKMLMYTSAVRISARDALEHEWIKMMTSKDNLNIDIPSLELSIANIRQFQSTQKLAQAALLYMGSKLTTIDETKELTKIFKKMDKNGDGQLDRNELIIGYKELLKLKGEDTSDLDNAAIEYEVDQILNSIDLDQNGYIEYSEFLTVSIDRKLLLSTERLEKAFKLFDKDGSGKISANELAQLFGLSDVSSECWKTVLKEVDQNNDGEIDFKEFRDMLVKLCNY

Unmarked numbers belong to inactive results. For some of these results: Measured potencies and affinities stand elsewhere. The source made the active and inactive calls. Unless noted, the rule behind the calls is not given here.

Chain of Plasmodium falciparum protein kinase 6 (PK6, PF3D7_1337100) (Q8IDW1 1-305): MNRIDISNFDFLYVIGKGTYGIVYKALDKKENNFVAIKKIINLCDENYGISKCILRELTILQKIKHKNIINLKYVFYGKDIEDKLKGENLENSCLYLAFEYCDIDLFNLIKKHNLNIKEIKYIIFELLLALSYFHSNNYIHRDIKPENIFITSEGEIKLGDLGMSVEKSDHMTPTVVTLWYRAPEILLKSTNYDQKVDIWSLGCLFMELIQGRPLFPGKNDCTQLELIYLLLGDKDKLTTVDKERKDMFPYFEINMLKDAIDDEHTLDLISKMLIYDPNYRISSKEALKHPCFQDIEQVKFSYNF

`CN(C)CC1CCCN1Cc1ccccc1-c1cnn(C)c(=O)c1Oc1ccc(F)cc1` (stereo not given): the growth inhibition in assay [1] was 19%; in assay [4] it was 91% (active). Further, the inhibition in assay [2] is 29%; in assay [3], 2%. The result in assay [5], in assay [6], in assay [7] and in assay [8] was inactive.

On to `O=C(/C=C/c1ccc(Cl)cc1)NCCCCCN1CCN(C(=O)Nc2ccc(Cl)c(C(F)(F)F)c2)CC1`, for which the growth inhibition in assay [1] is 5%; in assay [4], 94% (active). The inhibition in assay [2] was 18%; in assay [3], 8%. Besides, the outcome in assay [5], in assay [6], in assay [7] and in assay [8] was inactive.

Regarding `O=C(O)CCCN1CCCC(=C(c2ccccc2)c2ccccc2)C1`, the growth inhibition was 2% in assay [1] and 82% (active) in assay [4]. For the same compound, the inhibition in assay [2] was -5%; in assay [3] it was 0%. Besides, the result in assay [5], in assay [6], in assay [7] and in assay [8] was inactive.

In the case of `C#CCCOc1ccc2ccccc2c1CNCCCCCCNCc1c(OCCC#C)ccc2ccccc12`, the growth inhibition is 65% (active) in assay [1] and 100% (active) in assay [4]. Besides, the inhibition in assay [2] is 100% (active); in assay [3], 2%. Besides, the outcome in assay [5], in assay [6], in assay [7] and in assay [8] was inactive.

`CC(C)C[C@H](Nc1ccc(C#N)c2ccccc12)C(=O)NC(C)(C)C12CC3CC(CC(C3)C1)C2`: the growth inhibition was 30% in assay [1] and 96% (active) in assay [4]. For the same compound, the figures for the inhibition in assay [2] and in assay [3] were 19% and -1%, respectively. Further, the outcome in assay [5], in assay [6], in assay [7] and in assay [8] was inactive.

Regarding `O=C(/C=C/c1cc(C(F)(F)F)ccc1F)NCCCCCN1CCC(c2c[nH]c3ccccc23)CC1`, the growth inhibition in assay [1] is 4%; in assay [4], 88% (active). Also, the inhibition in assay [2] is 39%; in assay [3], -1%. Further, the result in assay [5], in assay [6], in assay [7] and in assay [8] was inactive.

As for `CC(C)(C)CCOC(=O)N1CCc2c(cc(O)c(O)c2Cl)C(c2ccc(O)cc2)C1` (stereo not given), the growth inhibition in assay [1] is 95% (active); in assay [4] it was 97% (active). In addition, the results for the inhibition in assay [2] and in assay [3] were 2% and -2%, respectively. In addition, the outcome in assay [5], in assay [6], in assay [7] and in assay [8] was inactive.

With `CCCNCc1ccc(-c2ccc(CN(C(=O)c3nn(-c4ccccc4)nc3C)C(C)CN(C)C)cc2)nc1` (stereo not given), the growth inhibition in assay [1] and in assay [4] was 95% (active) each time. Moreover, the inhibition in assay [2] was 27%; in assay [3] it was -8%. In addition, the result in assay [5], in assay [6], in assay [7] and in assay [8] was inactive.

With `Cc1[nH]nc2cc(F)c(-c3cc(OC[C@@H](N)Cc4ccccc4)cnc3-c3ccoc3)cc12`, the growth inhibition was 15% in assay [1] and 95% (active) in assay [4]. Moreover, the inhibition in assay [2] was 22%; in assay [3], 6%. Besides, the result in assay [5], in assay [6], in assay [7] and in assay [8] was inactive.

Regarding `COc1cc(Nc2nccc(N3CCC(NC(=O)Nc4ccc5c(c4)OCO5)C3)n2)cc(OC)c1OC` (stereo not given), the growth inhibition is 74% (active) in assay [1] and 96% (active) in assay [4]. Besides, the inhibition in assay [2] is 9%; in assay [3] it was -1%. Moreover, the result in assay [5], in assay [6], in assay [7] and in assay [8] was inactive.

Take `CC(Sc1nc2sccc2c(=O)n1C)C(=O)Nc1ccc2c(c1)OCO2` (stereo not given): the growth inhibition in assay [1] and in assay [4] was 100% (active) throughout. In addition, the inhibition is 5% in assay [2] and 4% in assay [3]. Also, the outcome in assay [5], in assay [6], in assay [7] and in assay [8] was inactive.

As for `COc1ccccc1C(C)NCC(=O)Nc1cccc(C(=O)Nc2cccc(C(F)(F)F)c2)c1` (stereo not given), the growth inhibition in assay [1] is 39%; in assay [4], 91% (active). For the same compound, the inhibition in assay [2] is 34%; in assay [3] it was 5%. Also, the result in assay [5], in assay [6], in assay [7] and in assay [8] was inactive.

With `O=C(NCCCCNCC(Cc1cccc(O)c1)c1ccccc1)c1ccc(NC(=O)c2ccc(Cl)cc2)cc1` (stereo not given), the growth inhibition is 1% in assay [1] and 96% (active) in assay [4]. The inhibition in assay [2] is -1%; in assay [3], 2%. The result in assay [5], in assay [6], in assay [7] and in assay [8] was inactive.

Regarding `CCN(CC)S(=O)(=O)c1ccc(CCOCCCCCNCC(O)c2cc(Cl)c(N)c(Cl)c2)s1` (stereo not given), the growth inhibition in assay [1] was 80% (active); in assay [4] it was 96% (active). The figures for the inhibition in assay [2] and in assay [3] were 35% and -10%, respectively. Further, the result in assay [5], in assay [6], in assay [7] and in assay [8] was inactive.

As for `CNc1c2c(nc3ccc(NC(=O)CCCCCCc4ccccc4)cc13)CCCC2`, the results for the growth inhibition in assay [1] and in assay [4] were 82% (active) and 100% (active), respectively. In addition, the inhibition in assay [2] and in assay [3] was 0% throughout. Also, the result in assay [5], in assay [6], in assay [7] and in assay [8] was inactive.

On to `FC(F)(F)c1ccc2nc(-c3ccc(-c4ccc(CN5CCN(c6cnccn6)CC5)cc4)s3)[nH]c2c1`, for which the growth inhibition is 99% (active) in assay [1] and 101% (active) in assay [4]. In addition, the inhibition was 23% in assay [2] and -7% in assay [3]. Besides, the outcome in assay [5], in assay [6], in assay [7] and in assay [8] was inactive.

In the case of `CN1CCN(c2ccnc3ccc(NC(=O)Nc4cccc5ccccc45)cc23)CC1`, the values for the growth inhibition in assay [1] and in assay [4] were 96% (active) and 101% (active), respectively. The results for the inhibition in assay [2] and in assay [3] were -3% and 1%, respectively. Moreover, the outcome in assay [5], in assay [6], in assay [7] and in assay [8] was inactive.

For the compound `COCn1ncc2cc(-c3cccc(NC(=O)c4csc(NC(C)=O)n4)c3)ccc21`, the growth inhibition in assay [1] was 68% (active); in assay [4], 89% (active). Also, the inhibition in assay [2] was 0%; in assay [3], 7%. Besides, the outcome in assay [5], in assay [6], in assay [7] and in assay [8] was inactive.

As for `Cc1cc(=O)[nH]c(/N=C(/N)NOCc2ccccc2)n1`, the growth inhibition in assay [1] was 1%; in assay [4], 101% (active). In addition, the inhibition in assay [2] and in assay [3] was 0% throughout. In addition, the result in assay [5], in assay [6], in assay [7] and in assay [8] was inactive.

In the case of `CC(=O)Nc1cccc(CNCc2ccc(-c3cnc(N4CCCC(C)(C)C4)nc3)cc2)c1`, the growth inhibition was 75% (active) in assay [1] and 93% (active) in assay [4]. Further, the results for the inhibition in assay [2] and in assay [3] were 10% and 0%, respectively. The outcome in assay [5], in assay [6], in assay [7] and in assay [8] was inactive.

By inhibition is commonly meant the change of the read-out against control, counted positive when it falls.
